# Shown are actives, neighbours in structure and some others; about 13% of the full set was active somewhere.
# MARV entry inh: inhibitors of Marburg virus binding or cell entry; 300,000 tested, 1.8% active; Potency, µM (titrated, usually from 37.8 µM), hits mostly inhibitors; Marburg virus pseudotyped entry inhibition, cell reporter; AID 540276; calls by dose curve; tested in HEK293 cells
# HCV inhibitor: inhibitors of hepatitis C virus infection. Potency, µM (highest dose often 41.8 µM), actives largely listed as inhibitors. Huh7.5.1 HCVcc-Cre infection, luciferase reporter, 44 h. AID 651820. 340,000 tested, 3.4% active; active means well fitted inhibition curve with a large enough effect; inconclusive means small, poorly fitted or top-dose-only effect, or another doubt; inactive means no such curve, though single readings can be large or run the other way
#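 Infectious HCV cell culture screen: compound-treated cells (1,000/well, pre-plated 4 h) are infected with HCVcc-Cre at roughly 0.5 moi and grown 44 h. Infection is quantified by luciferase signal after 15 min substrate incubation at room temperature.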
# Cycloheximide cs: counter-screen for Shiga toxin inhibitors: cycloheximide protein synthesis inhibition | cell reporter, cycloheximide protein synthesis inhibition counterscreen | max response, % | 300,000 tested, 12% active | AID 2314; in the data active means max response mostly above about 13%, no sharp cut-off; inactive means mostly below about 14%; further: read at 38.3 µM for the half of the compounds with a filed dose
# Lassa entry inh: inhibitors of Lassa virus binding or cell entry; Lassa virus pseudotype entry inhibition, cell reporter; Potency, µM (titrated, usually from 37.9 µM), usual class: inhibitors; 300,000 tested, 1.2% active; AID 540256; calls by dose curve; tested in HEK293 cells; further: nearly all actives have a fitted effect of over 50% in size
# FMDV antiviral: foot and mouth disease virus antiviral activity | 410,000 tested, 1.2% active | FMDV antiviral cell-based qHTS | Potency, µM (top dose mostly 57.9 µM), most hits filed as inhibitors | AID 1159524; calls by dose curve; tested in HEK293T cells; further: read-out not given here; nearly all actives have a fitted effect of over 45% in size
# Shiga toxin inh: blocks Shiga toxin action in Vero cells; Vero cells, Shiga toxin protein synthesis inhibition reporter; inhibition, % at 38.7 µM; 290,000 tested, 9.2% active; AID 2315; in the data active means inhibition mostly above about 28%, no sharp cut-off; inactive means mostly below about 43%
# Numbers stand for hits; i = inactive; ? = inconclusive; nt = not tested or not shown; [ ] = dose if it differs, or a comment.
SMILES,MARV entry inh,HCV inhibitor,Cycloheximide cs,Lassa entry inh,FMDV antiviral,Shiga toxin inh
O=C(C1CC(=O)N(c2ccccc2)C1)N1CCC(c2nc3ccccc3[nH]2)CC1 (configuration not stated),i,i,nt,i,i,nt
NC(Cc1ccc(F)cc1)c1csc(Nc2ccccn2)n1 (configuration not stated),nt,nt,nt,nt,i,nt
O=C(Nc1ccc2ccccc2c1)c1cc(F)c(F)cc1Cl,7.1µM,i,47,?,i,110
CCOC(=O)C1CCN(C(=O)CCC(=O)NNc2nc3ccccc3c3nc(C)nn23)CC1,nt,i,i,nt,i,i
Cc1oc(-c2cccc(Cl)c2)nc1CN(C)C1CCOC1 (configuration not stated),i,i,i,i,i,i
CCOc1ccc(-c2c(C(=O)N/N=C(\C)c3cccnc3)nnn2-c2nonc2N)cc1,nt,i,i,nt,i,i
COc1ccc(Cl)cc1NC(=O)c1ccc2c(c1)CCN2S(C)(=O)=O,i,nt,nt,i,i,nt
COc1cccc(C(=O)c2ccccc2NC(C)=O)c1,nt,nt,nt,nt,i,nt
C/C(=N\NC(=O)c1nc2ccccn2c1C)c1cccc([N+](=O)[O-])c1,i,?,i,?,?,i
CC(C)(C)c1nnc(NC(=O)c2cccnc2)s1,nt,i,21,nt,i,i
CCc1ncn(CCc2ccccc2OC)c1C(C)C,nt,nt,nt,nt,i,nt
Cn1cccc1-c1nc2ccc(NC(=O)c3cccs3)cc2[nH]1,?,?,26,?,?,i
Cc1cccc(N2CCN(c3ncnc4c3nc3n4CCCCC3)CC2)c1C,nt,nt,nt,i,i,nt
CSc1ccc(/C=N/n2c(C)cc(C)cc2=O)cc1,i,i,27,i,i,112
O=C(CSc1nc2ccccc2nc1Cc1ccccc1)Nc1ccccc1C(F)(F)F,nt,nt,nt,i,i,nt
COC(=O)c1ccc(C2c3[nH]c4ccccc4c3C[C@H]3C(=O)N(C4CCN(Cc5ccccc5)CC4)CC(=O)N23)cc1 (some centres not stated),nt,10µM,i,nt,i,i
CCn1cc(CN2CCc3c([nH]c4ccccc34)C2c2cccc(O)c2)c(C)n1 (configuration not stated),?,i,i,?,i,i
O=C(Nc1cc(S(=O)(=O)Nc2ccc(Cl)cc2)ccc1N1CCCCC1)c1ccc(F)cc1,?,7.1µM,i,?,i,i
Cn1cccc1-c1cc(C(=O)N/N=C/c2cccc(O)c2)[nH]n1,i,i,30,?,i,56
Clc1ccc2c(c1)[C@H]1OCC[C@H]1[C@@H](c1ccco1)N2,nt,i,24.6,nt,i,65.9
Cc1ccc(-c2nc(CN(C)C3CCOC3)c(C)o2)s1 (configuration not stated),i,i,25.4,i,i,i
COc1ccccc1C(=O)NCCC(=O)Nc1nc2ccccc2[nH]1,i,?,nt,i,i,nt
O=C(CCN1CCCCC1)c1ccccc1,i,i,i,i,i,i
CC(=O)Nc1cccc(NC(=O)CSc2ncc(C(=O)Nc3ccccc3)c(=O)n2C)c1,?,11µM,nt,i,?,nt
CC(C)(C)OC(=O)N1CCC(c2c(C(=O)N3CCOCC3)cnn2-c2ccccc2Cl)CC1,nt,nt,nt,?,i,nt
SMILES,MARV entry inh,HCV inhibitor,Cycloheximide cs,Lassa entry inh,FMDV antiviral,Shiga toxin inh
CN(C)CCN(Cc1ccco1)C(=O)c1cc2c(Cl)nc3ccccc3c2s1,15µM,10µM,i,i,i,i
COc1ccc(-n2ncc3c(NCc4cccnc4)ncnc32)cc1,nt,?,52.2,nt,i,85.9
CCOC(=O)N1CCC(NC(=O)C2CCCN(S(=O)(=O)c3cccc4nsnc34)C2)CC1 (configuration not stated),i,i,i,i,i,i
Cc1ccc(CSc2nnc(C)c(=O)[nH]2)cc1,nt,i,i,nt,i,i
Cc1ccc(C(=O)Nc2ccc3c(c2)OCO3)cc1S(=O)(=O)N1CCOCC1,i,?,29,i,i,107
O=C(O)c1ccc([N+](=O)[O-])nc1,nt,nt,nt,nt,i,nt
COc1ccc(C2C(Oc3ccccc3)C(=O)N2c2ccc(C)c(C)c2)cc1OC (configuration not stated),?,11µM,nt,?,i,nt
CC1=NN(c2ccccc2C)C(=O)C1,i,i,nt,i,i,nt
O=C(COC(=O)c1ccccc1C(=O)c1ccccc1)Nc1cccc([N+](=O)[O-])c1,i,?,19,?,i,30
Cc1cc(C(=O)COc2cccnc2[N+](=O)[O-])c(C)n1Cc1ccco1,?,?,i,i,i,i
COc1ccc(-c2noc(CN(C(=O)C(C)(C)C)C(C)C)n2)cc1,?,i,i,i,i,i
S=C(Nc1ccc2c(c1)OCO2)Nc1ccc2c(c1)OCO2,i,i,55,i,i,66
CN(Cc1ccco1)C(=O)Cn1c(=O)oc2cc(S(=O)(=O)NCc3ccccc3)ccc21,i,i,i,i,i,i
Oc1cccc(Nc2nc(NCC3CCCO3)c3ccccc3n2)c1 (configuration not stated),?,?,i,i,i,i
O=C(Nc1ccc2c(c1)OCO2)Nc1ccc(Br)cn1,i,i,37.4,?,i,82.6
CC1=NN(c2nc(-c3ccccc3)cs2)C(=O)C1N=Nc1ccccc1 (configuration not stated),i,i,43,i,i,53
Cc1ccc(CCNC(=O)c2ccc(CS(=O)(=O)Cc3ccccc3F)o2)cc1,?,?,i,?,?,i
CCCc1ccc2oc(C(=O)N3CCC(COC)C3)c(C)c2c1 (configuration not stated),i,i,33,?,i,nt
C[C@@H]1CCCCO[C@H](CN(C)C(=O)Cc2ccccc2)[C@@H](C)CN([C@H](C)CO)C(=O)c2cc(N(C)C)ccc2O1,nt,nt,nt,nt,i,nt
O=C(NCC(c1ccco1)N1CCCCC1)c1ccc([N+](=O)[O-])s1 (configuration not stated),?,0.56µM,nt,?,i,nt
O=C(Nc1ccc2c(c1)OCCO2)Nc1ccc2c(c1)OCO2,?,i,33.4,8.91µM,i,62.0
Nc1nonc1C(=O)N/N=C/c1cc(Br)ccc1O,?,11µM,32,?,i,82
Cc1ccccc1NC(=O)CCNS(=O)(=O)c1cccc2nsnc12,i,i,i,i,i,i
O=C(NNS(=O)(=O)c1ccccc1)c1csc(-c2cccnc2)n1,?,i,i,i,i,i
Fc1ccc(C2C3=C(Nc4ncnn42)c2ccccc2OC3c2ccncc2)cc1 (configuration not stated),i,?,i,i,i,i

# High-throughput results: PubChem BioAssay, National Center for Advancing Translational Sciences (NCATS)
